Compound activity deposited in PubChem BioAssay by NMMLSC.
Hits are enriched below; roughly 0.93% of the tested compounds scored in any of these assays.
CIT2-GFP yeast = modulators of CIT2-GFP expression in yeast, primary screen, S. cerevisiae, GFP fusion, multiplex flow cytometry, MLPCN library; S. cerevisiae CIT2-GFP strain, 3 h; 100 means same as DMSO wells; 0.065% of 320,000 active; AID 2029, 2009; GFP response vs DMSO, % at 10 µM;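 active = GFP response relative to DMSO above a set limit, near the screen mean plus 3 SD, cut at about 150% in these data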;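 also: ratio of well median GFP fluorescence to mean of DMSO wells on the plate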
MEP2 TOR yeast = modulators of MEP2-GFP levels in yeast, primary screen, S. cerevisiae, multiplex flow cytometry, MLPCN library. S. cerevisiae MEP2-GFP strain, 3 h; 100% = DMSO control level. GFP response vs DMSO, % at 10 µM. 0.51% of 330,000 active. AID 2016, 2009;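 active = GFP response versus DMSO above a set limit, roughly screen mean plus 3 SD, cut at about 180% in these data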;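 also: median GFP fluorescence of the barcode-gated MEP2-GFP cells per well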
LAP4-GFP MLPCN = modulators of LAP4-GFP expression in yeast, primary screen, S. cerevisiae, multiplex flow cytometry, MLPCN library; GFP response vs DMSO, % at 10 µM; 3 h; median GFP as percent of DMSO wells; AID 2023, 2009; 0.34% of 320,000 active;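 active = GFP response vs DMSO above a set limit, about the screen mean plus 3 SD, cut at about 150% in these data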
RPL19A TOR yeast = RPL19A-GFP expression modulators in yeast, primary screen, cell-based, S. cerevisiae, multiplex flow cytometry, MLPCN; S. cerevisiae RPL19A-GFP strain, 3 h; hits give low values; percent response vs DMSO, % at 10 µM; 0.3% of 330,000 active;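 active = percent response vs DMSO below 50%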;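 also: median channel GFP fluorescence of the barcoded RPL19A-GFP strain; ratio of sample median GFP to plate DMSO average so 100% = DMSO; lower means less RPL19A-GFP as with rapamycin TOR inhibition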
AGP1 TOR yeast = modulators of AGP1-GFP expression in yeast TOR pathway, primary screen, cell-based, multiplex flow cytometry, S. cerevisiae, MLPCN library | 3 h; GFP as percent of DMSO wells | GFP response vs DMSO, % at 10 µM | 0.02% of 320,000 active | AID 2066, 2009;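 active = GFP response relative to DMSO above a set limit, near screen average plus 3 SD, cut at about 150% in these data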;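 also: median GFP channel fluorescence of the gated AGP1 strain per well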
LAP4-GFP pick2 = LAP4-GFP expression modulators in yeast, confirmation, cell-based, second cherry pick, flow cytometry. shares compounds with LAP4-GFP MLPCN. S. cerevisiae LAP4-GFP strain, 3 h. GFP response vs DMSO, % at 10 µM. 20% of 590 active. AID 2621, 2010;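 active = GFP signal as percent of the solvent control above about 150%, meaning raised reporter expression, limit read from the data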;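 also: ratio of well median GFP fluorescence to plate DMSO mean so 100% = DMSO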
MEP2-GFP pick2 = modulators of MEP2-GFP levels in yeast, confirmation, S. cerevisiae, flow cytometry GFP, second cherry picks; 10% of 590 active; GFP response vs DMSO, % at 10 µM; S. cerevisiae MEP2-GFP strain, 3 h; shares compounds with LAP4-GFP MLPCN;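 active = GFP signal above 150% of the solvent control wells, that is a rise of more than half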;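 also: median channel GFP fluorescence of all gated yeast cells per well; ratio of median GFP to plate DMSO average so 100% = DMSO level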
RPL19A GFP CP2 = RPL19A-GFP modulators in TOR pathway yeast, confirmation, cell-based, S. cerevisiae, flow cytometry, second cherry pick; 3% of 590 active; shares compounds with LAP4-GFP MLPCN; S. cerevisiae RPL19A-GFP strain, 3 h; hits give low values; 100% means same as DMSO wells; GFP response vs DMSO, % at 10 µM; AID 2623, 2010;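 active = under 65% GFP response relative to DMSO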;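 also: median GFP channel fluorescence per well over the all cells gate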
CIT2 GFP CP2 = modulators of CIT2-GFP expression in yeast, confirmation, flow cytometry, second cherry pick, single plex; AID 2624, 2010; 8% of 590 active; S. cerevisiae CIT2-GFP strain, 3 h; DMSO control wells read 100%; shares compounds with LAP4-GFP MLPCN; GFP response vs DMSO, % at 10 µM;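 active = GFP response vs DMSO above about 150%, limit read from the data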;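 also: median green fluorescence per well over all gated yeast cells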
AGP1 GFP CP2 = AGP1-GFP expression modulators, hit retest, confirmation, cell-based, flow cytometry, S. cerevisiae, cherry pick set 2. 590 tested, under 10 active. shares compounds with LAP4-GFP MLPCN. S. cerevisiae AGP1-GFP strain, 3 h. percent response vs DMSO, % at 10 µM;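 active = over 150 percent of DMSO response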;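 also: median GFP channel fluorescence over all cells without mother daughter split; sample median GFP divided by mean DMSO control so 100% equals DMSO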
Yeast autofluor = compound autofluorescence in yeast s288c, dose response, artefact control for yeast TOR pathway GFP screen, s288c strain | 610 tested, under 10 active | S. cerevisiae s288c, 520 nm autofluorescence, flow cytometry, 3 h; hits give high values; zero means same as solvent-only cells | shares compounds with LAP4-GFP MLPCN | fluorescence change (kMESF span) at 33 µM;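 active = fluorescence span over the dose series, or activity score, above about 33, limit read from the data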
Numbers without * were called inactive.

O=C1NC(=O)C(=Cc2ccc(SC3CCCCC3)o2)C(=O)N1 was read as CIT2-GFP yeast 53.2, MEP2 TOR yeast 84.2, LAP4-GFP MLPCN 141.6, RPL19A TOR yeast 60.5, AGP1 TOR yeast 51.7, LAP4-GFP pick2 120.2, MEP2-GFP pick2 134.8, RPL19A GFP CP2 68.5, CIT2 GFP CP2 75.8 and AGP1 GFP CP2 69.0.
Screening O=C(CCCOc1ccc(Cl)cc1Cl)N1CCC2(CC1)OCCO2 returned CIT2-GFP yeast 90.7, MEP2 TOR yeast 109.2, LAP4-GFP MLPCN 107.3, RPL19A TOR yeast 99.4 and AGP1 TOR yeast 97.7.
For CC1(C)OC(c2ccccc2)=C/C(=C/C=C2C(=O)NC(=S)NC2=O)O1 the results were MEP2 TOR yeast 125.8, LAP4-GFP MLPCN 179.2*, RPL19A TOR yeast 92.1, AGP1 TOR yeast 75.2 and Yeast autofluor 4.49.
O=c1oc2ccccc2c(O)c1[C@H]1c2ccc(O)cc2Oc2c1c(=O)oc1ccccc21 was read as CIT2-GFP yeast 59.5, MEP2 TOR yeast 91.9, LAP4-GFP MLPCN 242.7*, RPL19A TOR yeast 98.1, AGP1 TOR yeast 61.1 and Yeast autofluor 0.
`CCN1CCN(c2ccc(N)cc2C)CC1` gave CIT2-GFP yeast 99.5, MEP2 TOR yeast 140.2, LAP4-GFP MLPCN 96.6, RPL19A TOR yeast 61.2, AGP1 TOR yeast 70.9, LAP4-GFP pick2 100.0, MEP2-GFP pick2 103.2, RPL19A GFP CP2 99.6, CIT2 GFP CP2 102.9 and AGP1 GFP CP2 99.4.
NC1=C([N+](=O)[O-])C(c2ccc3c(c2)OCO3)c2c(c3ccccc3oc2=O)O1 (stereo not drawn) was read as CIT2-GFP yeast 96.0, MEP2 TOR yeast 103.7, LAP4-GFP MLPCN 105.0, RPL19A TOR yeast 98.9 and AGP1 TOR yeast 100.5.
For CCOc1cc2c(cc1OCC)-n1cccc1C(c1cccc([N+](=O)[O-])c1)NC2 (stereo not drawn) the results were CIT2-GFP yeast 114.6, MEP2 TOR yeast 117.1, LAP4-GFP MLPCN 99.0, RPL19A TOR yeast 99.2 and AGP1 TOR yeast 68.5.
For Oc1ccccc1C1NCc2ccccc2-n2cccc21 (stereo not drawn) the results were CIT2-GFP yeast 107.3, MEP2 TOR yeast 96.1, LAP4-GFP MLPCN 97.1, RPL19A TOR yeast 97.8 and AGP1 TOR yeast 99.3.
Screening CN(C)C(=S)SSC(=S)N(C)C returned CIT2-GFP yeast 71.1, MEP2 TOR yeast 91.7, LAP4-GFP MLPCN 200.7*, RPL19A TOR yeast 93.7, AGP1 TOR yeast 75.8, LAP4-GFP pick2 128.8, MEP2-GFP pick2 106.5, RPL19A GFP CP2 95.0, CIT2 GFP CP2 109.7 and AGP1 GFP CP2 93.5.
CCN1CCN(c2ccc(N)cc2)CC1 was read as CIT2-GFP yeast 89.2, MEP2 TOR yeast 89.6, LAP4-GFP MLPCN 95.4, RPL19A TOR yeast 87.6 and AGP1 TOR yeast 97.1.
C[n+]1c(-c2ccccc2)c2cc(N)ccc2c2ccc(N)cc21 was read as CIT2-GFP yeast 84.9, MEP2 TOR yeast 96.1, LAP4-GFP MLPCN 90.1, RPL19A TOR yeast 92.8 and AGP1 TOR yeast 82.0.
`C=C1C(=O)O[C@@H]2C[C@@H](C)[C@H]3C=CC(=O)[C@]3(O)C[C@@H]12` gave CIT2-GFP yeast 54.3, MEP2 TOR yeast 206.9*, LAP4-GFP MLPCN 90.8, RPL19A TOR yeast 99.1, AGP1 TOR yeast 25.8, LAP4-GFP pick2 102.2, MEP2-GFP pick2 103.1, RPL19A GFP CP2 99.3, CIT2 GFP CP2 100.1 and AGP1 GFP CP2 98.6.
Fc1cccc(C2NCc3ccccc3-n3cccc32)c1 (stereo not drawn) was read as CIT2-GFP yeast 117.3, MEP2 TOR yeast 106.9, LAP4-GFP MLPCN 97.8, RPL19A TOR yeast 108.3 and AGP1 TOR yeast 104.0.
Screening Clc1cc(Cl)c(-c2cc(Cl)c(Cl)cc2Cl)cc1Cl returned CIT2-GFP yeast 93.0, MEP2 TOR yeast 98.2, LAP4-GFP MLPCN 96.5, RPL19A TOR yeast 100.9 and AGP1 TOR yeast 100.7.
`CCOc1ccc(N2C(=O)/C(=C/c3ccco3)C(=O)NC2=S)cc1` gave CIT2-GFP yeast 94.7, MEP2 TOR yeast 99.3, LAP4-GFP MLPCN 123.3, RPL19A TOR yeast 95.1 and AGP1 TOR yeast 89.0.
For C=C1C(O)[C@@H]2O[C@]3(CC[C@H](/C=C/C(C)[C@@H]4CC(C)=CC5(O[C@H](C[C@@](C)(O)C(=O)O)CCC5O)O4)O3)CC[C@H]2O[C@@H]1C(O)CC(C)[C@H]1OC2(CCCCO2)CCC1C (stereo partly drawn) the results were CIT2-GFP yeast 50.4, MEP2 TOR yeast 83.9, LAP4-GFP MLPCN 266.5*, RPL19A TOR yeast 98.1, AGP1 TOR yeast 80.2, LAP4-GFP pick2 268.3*, MEP2-GFP pick2 124.8, RPL19A GFP CP2 124.4, CIT2 GFP CP2 86.0, AGP1 GFP CP2 102.7 and Yeast autofluor 0.4.
